# Test results from PubChem BioAssay (NCI).
# The panel holds about 83,000 compounds, 20% with a hit somewhere; the sample as a whole holds those more often.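 Single-dose data. Exposure time 48 hours. Values below 10 considered active.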 The source made the active and inactive calls.
# Tested on: RXF 393 renal
# Test: NCI-60 one-dose screen, 48 h (100 = growth as untreated, 0 = no growth, -100 = all killed)
# Conditions: 10 µM unless noted
row,Compound,growth
1,COC(=O)c1ccc2c(c1)C(=O)c1c-2n(CCCN)c(=O)c2cc([N+](=O)[O-])ccc12,-87.5% (active)
2,O=C(Nn1c2c(sc1=Nc1ccccc1)C(=O)c1ccccc1C2=O)c1cc2ccc1CCc1ccc(cc1)CC2,70.7% (inactive)
3,O=C(CN1C(=O)CCC1=O)Nc1ncc(Cc2ccc(F)cc2)s1,109% (inactive)
4,Nc1ncnc2c1N=C(c1ccc(Cl)cc1)CC(c1ccc3c(c1)OCO3)N2 (stereo not given),80.9% (inactive)
5,N#C/C(=C/c1ccc([N+](=O)[O-])cc1)n1nnc2cc(F)c(F)cc21,83.3% (inactive)
6,COc1ccc(C(=O)Nc2ncc(Cc3ccc(F)cc3)s2)cc1,7.03% (active)
7,CCN1CCN(Cc2cn(CC(=O)Nc3ccc4c(ccn4Cc4ccccc4)c3)nn2)CC1,111% (inactive)
8,CCOC(=O)C1=C(NC)OCC1=O,100% (inactive)
9,CC(=O)c1cc(O)c2ccccc2c1O,111% (inactive)
10,CC1(C)CC[C@]2(c3nnc(-c4ccncc4)o3)CC[C@H]3C(=CC[C@H]4[C@@]3(C)CC[C@H]3C(C)(C)C(=O)CC[C@]43C)[C@@H]2C1,79% (inactive)
11,CC(C)(C)n1cc(-c2ccnc(NCCCNS(=O)(=O)c3ccc(F)cc3)c2)c(-c2cccc(F)c2)n1,68% (inactive)
12,COc1cc(CNS(=O)(=O)c2ccc(C)cc2)ccc1OCc1cn(-c2ccc(Br)cc2)nn1,97.1% (inactive)
13,Cc1ccc(-c2csc(NC(=O)CN3CCN(c4cc5c(cc4F)c(=O)c(C(=O)O)cn5C4CC4)CC3)n2)cc1,27.2% (inactive)
14,CCCCCCCCCCCCCCCCCCOc1ccccc1CC(=O)OCC[N+]1(C)CCCC1,-26.3% (active)
15,COc1ccc(-c2nc(/C=C3\SC(=NCc4ccccc4)NC3=O)c3ccccn23)cc1,-86.7% (active)
16,COc1ccc2c3c([nH]c2c1)C(=O)c1nc(C)ccc1C3=O,69.9% (inactive)
17,CN(CCOc1ccc(C#N)cc1)CCOc1ccc(C#N)cc1,53.7% (inactive)
18,CCN1C(=O)N(CC)C2C1NN=c1s/c(=C\c3cccc([N+](=O)[O-])c3)c(=O)n12 (stereo not given),31.4% (inactive)
19,O=C(CCCCCCN1CC(=O)N2[C@H](c3cc(Br)cs3)c3[nH]c4ccccc4c3C[C@H]2C1=O)NO,18.7% (inactive)
20,Cc1ccc(/C=C2\CN(C(=O)OC(C)(C)C)C/C(=C\c3ccc(C)cc3)C2=O)cc1,99.4% (inactive)

row,Compound,growth
1,CN(C)CCNC(=O)c1cccc(-c2cnc3ccc(-c4ccc5c(c4)OCO5)nn23)c1,42.3% (inactive)
2,Cn1c(=O)c2c(nc(NC3=NS(=O)(=O)c4ccccc43)n2CC(=O)N2CCc3ccccc32)n(C)c1=O,92.7% (inactive)
3,Cc1ccc(NC(=S)NNC(=S)NNc2ccccc2)cc1C,96.3% (inactive)
4,C=CCn1c(SCC(=O)Nc2ccc(C(=O)/C=C/c3cc4cc(OC)ccc4nc3Cl)cc2)nnc1-c1ccc(Br)cc1,83.2% (inactive)
5,CCCC(=O)NC(c1ccc2c(c1)OCO2)c1ccc2cccnc2c1O (stereo not given),18.3% (inactive)
6,c1ccc(C2=NN[C@H](c3cn(-c4ccccc4)nc3-c3ccccc3)C2)cc1,32.1% (inactive)
7,C[C@@H]1CCC[C@H]1CC(N)C(=O)O (stereo not given in full),117% (inactive)
8,O=C1c2cccnc2C(=O)c2c1c(C(=O)NCCCN1CCCCC1)c1ccccn21,-39.5% (active)
9,CCCCCCCCn1ccc2cc(NC(=O)Cn3cc(CN4CCCCC4)nn3)ccc21,-72% (active)
10,COC(C(=O)[C@@H](O)[C@@H](C)O)[C@@H]1Cc2cc3cc(O[C@H]4C[C@@H](O[C@H]5C[C@@H](O)[C@H](O)C(C)O5)[C@H](O)C(C)O4)c(C)c(O)c3c(O)c2C(=O)[C@H]1O[C@H]1C[C@@H](O[C@H]2C[C@@H](O[C@H]3C[C@@H](O)[C@H](OC)C(C)O3)[C@@H](O)C(C)O2)[C@H](O)C(C)O1 (stereo not given in full),-55.4% (active)
11,CCCCN1C(=O)/C(=c2\sc3n(c2=O)C2C(NN=3)N(CC)C(=O)N2CC)c2ccccc21 (stereo not given),-29.5% (active)
12,COc1ccc2c(O)c(/C=C3\N=Nc4ncccc43)oc2c1C[C@H]1CCNC[C@H]1F,-44.4% (active)
13,COc1ccc2c(O)c(/C=C3\N=Nc4ccccc43)oc2c1C[C@@H]1CCNC[C@H]1F,80.5% (inactive)
14,COc1ccc(N2CCC(=O)NC2=S)cc1,109% (inactive)
15,CC(=O)OCc1nc(C#N)c(N(C)C)o1,87.6% (inactive)
16,O=C(Nc1ccc(NC(=O)c2cc(=O)[nH]c3ccccc23)cc1)Nc1cccc(C(F)(F)F)c1,108% (inactive)
17,CCN(CC)CCCN1C(=O)c2c(c(C)c3c(oc4cc(O)ccc43)c2C)C1=O,75.7% (inactive)
18,COc1cc(OC)cc(C2=C3CC[C@@H]4[C@H](CC[C@]5(C)C(=O)CC[C@@H]45)C3=CC3C(O)c4cccnc4N4C(=O)COC234)c1 (stereo not given in full),107% (inactive)
19,Oc1ccc(CN2CCC(N3CCCCC3)CC2)c2cccnc12,29.6% (inactive)
20,CN(C)CC(=O)Nc1ccc2ncnc(Nc3ccc(Oc4cccc(C(F)(F)F)c4)c(Cl)c3)c2c1,50.6% (inactive)
